{
  "source": "the OligoGym collection",
  "data": [
    {"molecular_target": "HPD", "assay": "pooled miR-30 sensor sort-seq; sequence = guide strand", "conditions": "shRNA", "values": [
      {"sequence": "AAACTTGTCTTGCTCTACCCAG", "sensor-assay potency score (higher = more potent)": -0.591},
      {"sequence": "TGCTGCAGTAGAATGACGCGGC", "sensor-assay potency score (higher = more potent)": -0.159},
      {"sequence": "TTTGATTACATGGCTGACCACC", "sensor-assay potency score (higher = more potent)": -0.613},
      {"sequence": "TTTCTCGTCGTAGTCCACCAGG", "sensor-assay potency score (higher = more potent)": -0.901},
      {"sequence": "TTTGGTGAAGATCTGCAGGAGG", "sensor-assay potency score (higher = more potent)": -0.36},
      {"sequence": "AACTTGTCTTGCTCTACCCAGG", "sensor-assay potency score (higher = more potent)": -0.858},
      {"sequence": "TACATGGCTGACCACCTCCCGG", "sensor-assay potency score (higher = more potent)": -1.66}
    ]},
    {"molecular_target": "HS3ST2", "assay": "pooled miR-30 sensor sort-seq; sequence = guide strand", "conditions": "shRNA", "values": [
      {"sequence": "ATAATATCTATCATCATTGGAA", "sensor-assay potency score (higher = more potent)": -0.218},
      {"sequence": "TAACAGCAGAATTATGTGCTTT", "sensor-assay potency score (higher = more potent)": -0.0537},
      {"sequence": "TAACACAGGTAAGTGCAGGAGA", "sensor-assay potency score (higher = more potent)": -0.326},
      {"sequence": "TTGAGTGACAAAGTAGCTGGGC", "sensor-assay potency score (higher = more potent)": 0.674},
      {"sequence": "TTCTTGGAGAGTGTCTGCGTGT", "sensor-assay potency score (higher = more potent)": -0.361},
      {"sequence": "TCTTGAGTGACAAAGTAGCTGG", "sensor-assay potency score (higher = more potent)": -0.586},
      {"sequence": "ATCGCTTATAATATCTATCATC", "sensor-assay potency score (higher = more potent)": -1.47},
      {"sequence": "TTGATTTGCCCAAGCATCGAGG", "sensor-assay potency score (higher = more potent)": -0.341},
      {"sequence": "TTGTCCGTGATGAATCTCTTAA", "sensor-assay potency score (higher = more potent)": -1.07},
      {"sequence": "TTGCTTGAACAGACTGATGAAA", "sensor-assay potency score (higher = more potent)": -0.965},
      {"sequence": "TTATTTCACATGGACAAGCATG", "sensor-assay potency score (higher = more potent)": -1.23}
    ]},
    {"molecular_target": "HS3ST4", "assay": "pooled miR-30 sensor sort-seq; sequence = guide strand", "conditions": "shRNA", "values": [
      {"sequence": "TTGACAACTATTTATCCTCTGT", "sensor-assay potency score (higher = more potent)": 0.841},
      {"sequence": "TTGTCACAAAGTAACTTGGAGT", "sensor-assay potency score (higher = more potent)": -0.395},
      {"sequence": "TTTTACTAGAACAATTCCTGGT", "sensor-assay potency score (higher = more potent)": 0.147},
      {"sequence": "TTCTGTACCACTCCAACCCCTT", "sensor-assay potency score (higher = more potent)": -0.516},
      {"sequence": "TTTCTTTGACAGTGTCTGCGTG", "sensor-assay potency score (higher = more potent)": -0.405},
      {"sequence": "TTCTTTGACAGTGTCTGCGTGT", "sensor-assay potency score (higher = more potent)": 0.364},
      {"sequence": "TAAAACATCAAGTTGAAGGGTT", "sensor-assay potency score (higher = more potent)": 0.47},
      {"sequence": "TTTGTCACAAAGTAACTTGGAG", "sensor-assay potency score (higher = more potent)": -0.0205},
      {"sequence": "TTTACTAGAACAATTCCTGGTT", "sensor-assay potency score (higher = more potent)": 0.821},
      {"sequence": "TTTGAGGCCTAGAAAATCCTGT", "sensor-assay potency score (higher = more potent)": 0.0519},
      {"sequence": "TTTGTTGAAATAGAAATGCTTC", "sensor-assay potency score (higher = more potent)": -0.152},
      {"sequence": "TGAGCCGTGATCATCTCGCTGG", "sensor-assay potency score (higher = more potent)": -0.131}
    ]},
    {"molecular_target": "HS6ST1", "assay": "pooled miR-30 sensor sort-seq; sequence = guide strand", "conditions": "shRNA", "values": [
      {"sequence": "TTGGTGAGGGACACACTCCCGG", "sensor-assay potency score (higher = more potent)": -0.875},
      {"sequence": "TAGTGTGATGCATCCACCCAGG", "sensor-assay potency score (higher = more potent)": -0.887},
      {"sequence": "TAGCAGGTGCACTTCTTCTGGC", "sensor-assay potency score (higher = more potent)": -0.598},
      {"sequence": "TTGAGCTCCTCGATGCGCCGGA", "sensor-assay potency score (higher = more potent)": 0.162},
      {"sequence": "TTGAGGTTGAACGTCCGCTCGA", "sensor-assay potency score (higher = more potent)": -0.171},
      {"sequence": "TGATGTAGTAGAACTTCCTGGG", "sensor-assay potency score (higher = more potent)": 0.812},
      {"sequence": "TTGAACGTCCGCTCGAACAGGT", "sensor-assay potency score (higher = more potent)": -0.0201},
      {"sequence": "ATGAGCATGAAGCACACCGAGC", "sensor-assay potency score (higher = more potent)": -1.78},
      {"sequence": "TAGTAGAACTTCCTGGGCGTGC", "sensor-assay potency score (higher = more potent)": -0.463},
      {"sequence": "TACTTCTTCTCGTAGTGGGGGT", "sensor-assay potency score (higher = more potent)": -0.105}
    ]}
  ]
}
